From PubChem BioAssay (NCI)
The panel holds about 83,000 compounds, 20% with a hit somewhere; the sample as a whole holds those more often.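 Step 1: grow cells in 96-well plates. Step 2: add test compound at a single concentration. Step 3: incubate 48 h. Step 4: record percent growth.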 Calls of active or inactive are those of the source. How the source made its calls: active means growth percent below 10; inactive means the rest.

What was measured:
Test in all cases: NCI-60 one-dose screen, 48 h (100 = growth as untreated, 0 = no growth, -100 = all killed)
[1] = test system: SK-MEL-2 melanoma; conditions: 10 µM unless noted
[2] = test system: EKVX NSCLC; conditions: 10 µM unless noted
[3] = test system: SN12C renal; conditions: 10 µM unless noted
[4] = test system: UO-31 renal; conditions: 10 µM unless noted
[5] = test system: TK-10 renal; conditions: 10 µM unless noted
[6] = test system: ACHN renal; conditions: 10 µM unless noted
[7] = test system: CAKI-1 renal; conditions: 10 µM
[8] = test system: MOLT-4 leukemia; conditions: 10 µM unless noted
[9] = test system: SR leukemia; conditions: 10 µM unless noted
[10] = test system: OVCAR-8 ovarian; conditions: 10 µM unless noted
[11] = test system: OVCAR-5 ovarian; conditions: 10 µM unless noted
[12] = test system: OVCAR-4 ovarian; conditions: 10 µM unless noted
[13] = test system: SK-OV-3 ovarian; conditions: 10 µM unless noted
[14] = test system: IGROV1 ovarian; conditions: 10 µM unless noted
[15] = test system: OVCAR-3 ovarian; conditions: 10 µM unless noted
[16] = test system: HS 578T breast; conditions: 10 µM unless noted
[17] = test system: NCI/ADR-RES ovarian; conditions: 10 µM unless noted
[18] = test system: CCRF-CEM leukemia; conditions: 10 µM unless noted
[19] = test system: A498 renal; conditions: 10 µM unless noted
[20] = test system: RPMI-8226 leukemia; conditions: 10 µM unless noted

Measured: growth

CCNC(=O)Oc1ccc(/C(=C(/C)c2ccc(Cl)cc2)c2ccc(OCCN3CCCC3)cc2)cc1
inactive: [1] 104% | [2] 80.2% | [3] 75.4% | [4] 65.8% | [5] 97.6% | [6] 95% | [7] 85.7% | [8] 58.6% | [9] 23.2% | [10] 87.7% | [11] 90.5% | [12] 88.6% | [13] 106% | [14] 78.1% | [15] 99.8% | [16] 92.8% | [17] 78.7%

O=C(Nc1ccc(Cl)cc1)Nc1nc2ccc([N+](=O)[O-])cc2s1
inactive: [11] 18.4% | [14] 14.7%
active: [1] -40.8% | [2] 4.04% | [3] -0.314% | [4] 3.55% | [5] -20.5% | [6] 0.28% | [7] -16.5% | [18] 4.8% | [8] -7.74% | [9] -24.3% | [10] 6.03% | [12] -4.3% | [13] -12.3% | [15] -26.6% | [16] -15.8% | [17] -6.91%

N#Cc1c(-c2cccs2)cc(-c2cnccn2)nc1SCC(=O)NNC(=S)Nc1ccc(F)cc1
inactive: [1] 123% | [2] 103% | [3] 100% | [4] 79% | [5] 108% | [6] 104% | [19] 118% | [18] 93.6% | [8] 94.9% | [9] 85.1% | [20] 105% | [10] 104% | [11] 109% | [12] 96.3% | [13] 121% | [14] 106% | [15] 122% | [16] 109% | [17] 106%

C#C[C@]1(O)CC[C@H]2[C@@H]3CC=C4c5sc(Nc6cccc(Cl)n6)nc5CC[C@]4(C)[C@H]3CC[C@@]21C
inactive: [3] 40% | [5] 33.2% | [6] 16.4% | [10] 29.3% | [11] 22.8% | [12] 47.8% | [14] 35.6% | [17] 23%
active: [1] -24.9% | [2] 1.89% | [4] -37.8% | [19] -62.6% | [18] 5.11% | [8] -15.9% | [9] 2.56% | [20] -23.2% | [13] -13.7% | [16] -19.9%

CN(c1ccc(Cl)cc1)S(=O)(=O)c1ccc(-c2cnc(C3CC3)o2)cc1
inactive: [1] 63.7% | [2] 47% | [3] 29.8% | [4] 47.3% | [5] 75.8% | [6] 33.6% | [19] 12.8% | [18] 17.1% | [8] 16.8% | [10] 30.7% | [11] 38.3% | [12] 54.7% | [13] 84.1% | [14] 28.8% | [16] 49.3% | [17] 13.6%
active: [9] 8.67% | [15] 9.18%

CCOC(=O)c1c(NCC(=O)Nc2cccc(Cl)c2)sc2c1CCCC2
inactive: [1] 93.5% | [2] 89.9% | [3] 73% | [4] 76.4% | [5] 146% | [6] 88.7% | [18] 58% | [8] 47.2% | [9] 69.4% | [20] 78.6% | [10] 87.7% | [11] 94.5% | [12] 80.3% | [13] 84.2% | [14] 50.6% | [15] 82.8% | [16] 77.4% | [17] 81.6%

CCCCCCCCCC[C@@H](C)[C@@H]1CC(=O)N[C@H]([C@@H](C)O)C(=O)N[C@@H](C)C(=O)N[C@H](C)C(=O)N[C@@H](CCC(N)=O)C(=O)N[C@H](Cc2ccc(O)cc2)C(=O)N[C@@H](C(C)CC)C(=O)O1 (stereo not given in full)
inactive: [1] 65.5% | [2] 66.6% | [3] 66.5% | [4] 79.6% | [5] 47.9% | [6] 98.3% | [19] 64.3% | [18] 63.2% | [8] 41.1% | [9] 75% | [20] 35.1% | [10] 51.8% | [11] 92.2% | [12] 30.9% | [13] 66.5% | [14] 76.2% | [15] 48.4% | [16] 89% | [17] 93.6%

O=C(N/N=C\c1ccc(Cl)cc1)c1ccc2nc(-c3ccc(Br)cc3)[nH]c2c1
inactive: [1] 82.7% | [4] 15.9% | [19] 65.4% | [18] 26.3% | [8] 11.6% | [11] 36.8% | [13] 79.1% | [16] 15.6% | [17] 35.7%
active: [2] 0.288% | [3] -14.6% | [5] -26.8% | [6] -12.6% | [9] -8.2% | [20] -8.35% | [10] -14.4% | [12] -44.1% | [14] -43.6%

O=C1[C@H]2Cc3c([nH]c4ccccc34)[C@@H](c3ccc(Cl)cc3)N2C(=O)CN1C1CCN(Cc2c(Cl)cccc2Cl)CC1
active: [4] 2.51% | [6] -33.8% | [14] -44.1%
inactive: [1] 102% | [2] 78.6% | [3] 81.3% | [5] 107% | [18] 65.8% | [8] 97.3% | [9] 29.8% | [20] 88.4% | [10] 89.2% | [11] 98.1% | [12] 87.1% | [13] 108% | [15] 100% | [16] 88.2% | [17] 81.5%

COc1cc2cc(Oc3ccc(NC(=O)c4cccc(C(F)(F)F)c4)cc3)c(C)nc2cc1OCCN(C)C
inactive: [1] 108% | [2] 83% | [3] 84.1% | [4] 84% | [5] 98% | [6] 86.6% | [19] 100% | [18] 41% | [8] 67.1% | [9] 28.6% | [20] 73.1% | [10] 89.8% | [11] 103% | [12] 80.5% | [13] 108% | [14] 93.2% | [15] 102% | [16] 74.8% | [17] 80.7%

COc1cc(O)c2c(c1)[C@H]1O[C@@H]1C[C@H](O)[C@H](O)C(=O)/C=C\C[C@H](C)OC2=O
inactive: [1] 20.1% | [2] 51.8% | [3] 53.5% | [4] 20.4% | [5] 48.6% | [6] 45.4% | [19] 58.9% | [18] 22.2% | [8] 33.6% | [9] 22.3% | [20] 24.5% | [10] 59.3% | [11] 61.5% | [13] 80.2% | [14] 39% | [15] 32.1% | [16] 76.6% | [17] 78.7%

CC(=O)NC(C)(C)C(=O)N1CCC[C@H]1C(=O)NC(C)(C)C(=O)N[C@@H](C)C(=O)NC(C)(C)C(=O)NC(C)(C)C(=O)N[C@@H](CCC(N)=O)C(=O)NC(C)(C)C(=O)N[C@H](C(=O)NC(C)(C)C(=O)NCC(=O)N[C@@H](CC(C)C)C(=O)NC(C)(C)C(=O)N1CCC[C@H]1C(=O)N[C@H](C(=O)NC(C)(C)C(=O)NC(C)(C)C(=O)N[C@@H](CCC(N)=O)C(=O)N[C@@H](CCC(N)=O)C(=O)N[C@H](CO)Cc1ccccc1)C(C)C)C(C)C
active: [1] 0.326% [4.25 µM] | [20] -17.4% [4.25 µM]
inactive: [2] 65% [4.25 µM] | [3] 13.4% [4.25 µM] | [4] 97.7% [4.25 µM] | [5] 59.2% [4.25 µM] | [6] 96.3% [4.25 µM] | [18] 36.3% [4.25 µM] | [8] 35.6% [4.25 µM] | [9] 30.2% [4.25 µM] | [10] 46.3% [4.25 µM] | [11] 45.2% [4.25 µM] | [12] 24.5% [4.25 µM] | [13] 17.1% [4.25 µM] | [14] 46.4% [4.25 µM] | [15] 26.3% [4.25 µM] | [16] 46% [4.25 µM] | [17] 101% [4.25 µM]

CC[C@H](C)[C@H]1NC(=O)[C@@H]([C@H](O)C(C)C)NC(=O)[C@@H](C)N(C)C(=O)[C@H](C)N(C)C(=O)[C@H](CC(C)C)NC(=O)[C@H](CC(C)C)N(C)C(=O)[C@H](C)N(C)C1=O
active: [1] -27% | [2] -4.22% | [3] 2.49% | [4] 5.19% | [5] 1.97% | [6] 5.95% | [19] 5.77% | [18] 4.88% | [8] 1.68% | [9] 5.76% | [20] -13.8% | [10] 4.14% | [11] 6.87% | [12] 8.31% | [13] -9.12% | [15] 6.47% | [16] 5.82%
inactive: [14] 10.5% | [17] 11.4%

CC(C)=CCc1c(O)c(CC=C(C)C)c2c(c1O)C(=O)C1=C[C@@H]3C[C@H]4C(C)(C)O[C@@](C/C=C(\C)C(=O)O)(C3=O)[C@@]14O2
active: [1] -53% | [2] -3.05% | [4] -30.9% | [6] -0.932% | [19] -31.6% | [18] 1.76% | [8] 1.93% | [9] -4.41% | [20] -23.1% | [11] 8.41% | [14] -21.8% | [15] -55%
inactive: [3] 12.3% | [10] 10.1% | [12] 33.2% | [13] 42.4% | [16] 27.7% | [17] 10.7%
